Laboratory results from PubChem BioAssay (NCATS).
Inconclusive results are not listed. Calls of active or inactive are those of the source. The call rests on the fitted dose curve; in most records, active means well fitted curve in the direction sought with a large enough effect; inconclusive means small, poorly fitted or top-dose-only effect, or another doubt; inactive means no such curve, though single readings can be large; an effect the other way counts as inactive or inconclusive.

What was measured:
[1] = HEK293 18hr Apoptosis Induction qHTS against the NCATS CANVASS Library (AID 1347357)
In short: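 Caspase-Glo 3/7 luminescence (15 min, room temperature) measured apoptosis after an 18-hour, 37 degrees C exposure of HEK293 cells (500 cells/well) to compounds in 11 points.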

[2] = HPAF-II 12hr Apoptosis Induction qHTS against the NCATS CANVASS Library (AID 1347358)
In short: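 Apoptosis in HPAF-II pancreatic cancer cells is scored as caspase 3/7 luminescence following a 12-hour exposure to an 11-point compound series.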

[3] = HEK293 24hr Apoptosis Induction qHTS against the NCATS CANVASS Library (AID 1347359)
In short: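 HEK293 cells, 500 per well, exposed to an 11-point compound series for 24 hours at 37 degrees C. Caspase 3/7 activity read by Caspase-Glo luminescence (DEVD substrate) after 15 min at room temperature.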

[4] = HPAF-II 18hr Apoptosis Induction qHTS against the NCATS CANVASS Library (AID 1347360)
In short: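 Caspase-3/7 activation was measured with luminescent Caspase-Glo 3/7 reagent (15 min, RT) in HPAF-II cancer cells (500 cells/well). Before detection, cells had been treated for 18 h at 37 C with compounds (11 points).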

[5] = HEK293 12hr Apoptosis Induction qHTS against the NCATS CANVASS Library (AID 1347361)
In short: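 HEK293 cells (500/well, DMEM + 10% FBS) were exposed to natural products across an 11-point series for 12 hours at 37 degrees C. Caspase-3/7 activity was then measured with DEVD luciferase luminescence after 15 min at room temperature.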

[6] = system: NAD(P)H diaphorase (Clostridium kluyveri); assay: Diaphorse counterscreen qHTS: Assay Interference Panel against the NCATS CANVASS Library (AID 1347362)
In short: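 Clostridium kluyveri diaphorase in PBS + 0.01% Tween-20 preincubated 15 min with compounds. Resazurin and NADH then added for 5 min at room temperature in the dark; resorufin fluorescence read (ex 525, em 598).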

[7] = target: Luciferin 4-monooxygenase (Photinus pyralis) (UniProt P08659); assay: Firefly luciferase counterscreen qHTS: Assay Interference Panel against the NCATS CANVASS Library (AID 1347363)
Sequence of Luciferin 4-monooxygenase (Photinus pyralis) (P08659 whole entry, looked up): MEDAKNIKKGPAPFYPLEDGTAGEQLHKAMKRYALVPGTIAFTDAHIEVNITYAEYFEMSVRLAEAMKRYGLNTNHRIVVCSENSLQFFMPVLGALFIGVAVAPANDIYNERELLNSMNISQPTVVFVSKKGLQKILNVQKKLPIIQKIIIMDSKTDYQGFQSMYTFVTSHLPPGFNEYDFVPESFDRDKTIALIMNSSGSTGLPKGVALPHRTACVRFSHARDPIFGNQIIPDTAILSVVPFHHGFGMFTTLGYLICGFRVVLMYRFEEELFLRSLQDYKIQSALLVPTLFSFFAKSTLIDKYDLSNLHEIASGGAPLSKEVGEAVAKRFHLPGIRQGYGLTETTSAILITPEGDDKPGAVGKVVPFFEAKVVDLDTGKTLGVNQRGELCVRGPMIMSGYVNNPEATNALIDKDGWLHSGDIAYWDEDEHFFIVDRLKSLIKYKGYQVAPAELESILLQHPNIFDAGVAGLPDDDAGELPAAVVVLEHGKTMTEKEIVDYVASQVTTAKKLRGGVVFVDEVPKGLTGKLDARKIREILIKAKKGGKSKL
In short: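 Purified P. pyralis luciferase (0.04 ug/mL, 4x reagent) added to Tris-acetate buffer with 0.013 mM D-luciferin, 0.013 mM ATP and 13.3 mM Mg-acetate; compounds preincubated 15 min, then luminescence read after 5 min, RT.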

[8] = KB-8-5-11 Cancer Cell Toxicity qHTS against the NCATS CANVASS Library (AID 1347364); further: nearly all actives have a fitted effect of over 75% in size
In short: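 Natural products were titrated in 11 points onto KB-8-5-11 cells, 500 per well, and cytotoxicity was scored from CellTiter-Glo luminescence after 72 hr culture.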

[9] = SDT Cancer Cell Toxicity qHTS against the NCATS CANVASS Library (AID 1347365);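 further: SDT canine glioma cells 500 per well in 1536 well plates; nearly all actives have a fitted effect of over 60% in size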
In short: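 Dispense 500 SDT cells per well; pin-transfer compounds; incubate 72 hr at 37C, 5% CO2, 95% RH; add CellTiterGlo and read luminescence.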

[10] = KB-3-1 Cancer Cell Toxicity qHTS against the NCATS CANVASS Library (AID 1347366); conditions: KB-3-1 viability, CellTiter-Glo luminescence, 72 h; at 46.1 µM (top of the series); further: nearly all actives have a fitted effect of over 75% in size
In short: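 CellTiter-Glo luminescence measured viability after 72 h at 37C. KB-3-1 cells were seeded at 500 per well in DMEM/10% FBS.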

[11] = qHTS for ATAD5 Agonist screened against the NCATS CANVASS Library (AID 1347367);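 further: luciferase reporter driven by ATAD5 which rises upon DNA damage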
In short: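 Genotoxicity via ATAD5-luciferase luminescence after 16 h compound exposure (11-point series) at 37C in HEK293T-ATAD5 cells. CellTiter-Fluor viability read precedes the luminescence read; MMS serves as positive control.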

[12] = G06 Cancer Cell Toxicity qHTS against the NCATS CANVASS Library (AID 1347368); further: nearly all actives have a fitted effect of over 60% in size
In short: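 Cytotoxicity toward canine glioma G06 cells is scored from cellular ATP via luminescence after 72 hr compound exposure at 500 cells/well.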

[13] = MCF7 Cancer Cell Toxicity qHTS against the NCATS CANVASS Library (AID 1347369); conditions: MCF7 viability, ATP luminescence (CellTiter-Glo), 72 h; at 46 µM (top of the series)
In short: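 Cytotoxicity was measured as CellTiterGlo luminescence (ATP) after 72 h at 37 °C. The cells were MCF7 at 500 per well, with an 11-point compound concentration series.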

[14] = qHTS for ATAD5 Antagonist screened against the NCATS CANVASS Library (AID 1347370);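 further: HEK293T cells carrying an ATAD5 luciferase reporter co-treated with 10 µM 5-fluorouridine; nearly all actives have a fitted effect of over 65% in size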
In short: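 HEK293T cells with a stably integrated ATAD5-controlled luciferase reporter were exposed to compounds (11-pt) alongside 10 uM 5-fluorouridine as ATAD5 stabilizer for 16hr at 37C. Viability was read by CellTiter-Fluor fluorescence, then ATAD5 by luminescence.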

[15] = J3T Cancer Cell Toxicity qHTS against the NCATS CANVASS Library (AID 1347371);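 further: J3T is a canine glioma cancer cell line seeded at 500 cells per well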
In short: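 Viability of the J3T glioma line from dog is scored by ATP luminescence after a 72 hr incubation with natural products.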

[16] = target: Nuclear receptor subfamily 1 group I member 3 (Homo sapiens) (UniProt Q14994); assay: qHTS for Constitutive Androstane Receptor (CAR) Antagonist screened against the NCATS CANVASS Library (AID 1347372);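 further: cells stimulated with 50 nM CITCO agonist so inhibition reflects antagonism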
Sequence of Nuclear receptor subfamily 1 group I member 3 (Homo sapiens) (Q14994 whole entry, looked up): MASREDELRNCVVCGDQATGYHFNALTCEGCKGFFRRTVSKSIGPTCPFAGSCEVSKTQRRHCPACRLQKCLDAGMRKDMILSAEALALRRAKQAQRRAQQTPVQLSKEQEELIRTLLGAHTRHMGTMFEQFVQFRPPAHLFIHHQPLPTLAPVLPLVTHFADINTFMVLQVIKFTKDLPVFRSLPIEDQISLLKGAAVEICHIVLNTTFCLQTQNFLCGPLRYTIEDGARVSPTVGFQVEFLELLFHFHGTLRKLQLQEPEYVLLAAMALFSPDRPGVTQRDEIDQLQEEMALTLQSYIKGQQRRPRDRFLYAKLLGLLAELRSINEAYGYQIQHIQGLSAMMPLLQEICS
In short: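 HepG2 cells stably carrying hCAR and CYP2B6-2.2kb luciferase reporter, 2500 cells/well, compound with 50 nM CITCO agonist for 24hr at 37C. ONE-Glo luminescence measured CAR activity; CellTiter-Fluor read viability.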

[17] = target: Nuclear receptor subfamily 1 group I member 3 (Homo sapiens) (UniProt Q14994); assay: qHTS for Constitutive Androstane Receptor (CAR) Agonist screened against the NCATS CANVASS Library (AID 1347373);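 further: every well also contained 1.5 µM PK11195 alongside the test compound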
In short: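 CAR agonism is scored as CYP2B6-promoter luciferase induction in a double-stable transfected HepG2 line, where 1.5uM PK11195 is included in each well. Compounds were tested over a 24hr exposure.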

[18] = qHTS for Hypoxia signaling pathway (HIF-1) antagonists against the NCATS CANVASS Library (AID 1347374);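 further: HRE-bla ME-180 cells stimulated with cobalt chloride to stabilize HIF-1alpha; nearly all actives have a fitted effect of over 60% in size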
In short: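 HRE-bla ME-180 cells (2,000/well, 0.5% dialyzed FBS) were pre-incubated 5 h, then given an 11-point compound series plus CoCl2 (60 uM solution as added) for 17 h at 37C. CCF4 β-lactamase read (ex 405, em 460/530 nm) after 2 h at RT.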

[19] = qHTS for Hypoxia signaling pathway (HIF-1) agonists against the NCATS CANVASS Library (AID 1347375)
In short: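 Inducers of HIF-1 signaling were detected in ME-180 cells bearing an HRE-driven beta-lactamase reporter after 17 h compound exposure. Activity came from CCF4-AM FRET emission ratio (460/530 nm) in qHTS format.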

[20] = 10-beta competent E. coli microbial cell viability qHTS against the NCATS CANVASS Library (AID 1347376)
In short: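 Cytotoxicity toward competent E. coli is scored from cellular ATP content via BacTiter-Glo luminescence following overnight compound exposure at 37C, 5% CO2.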

Measured: outcome

CN(C)CCc1c[nH]c2ccccc12
inactive: all assays above
